According to PubChem BioAssay AID687001 (Broad Institute, 2013):
Measured potencies and affinities stand elsewhere. Activity calls are given as the source filed them.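 Rule for the calls: active = signal-lowering compounds whose fitted half-maximal concentration is at or below twice the top tested dose in every run; inconclusive = runs disagree, flat 30 to 70% inhibition, or poor curve fit; inactive = the rest.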

molecular target: Protein S100-A4 (Homo sapiens) (UniProt P26447); experiment: S100A4-myosin IIA binding inhibitor potency, dose response, biochemical, fluorescence polarization, cherry-picked hits (AID 687001); conditions: FP, S100A4/TAMRA-myosin IIA peptide binding; series mostly up to 11 µM
Sequence (P26447 whole entry, looked up): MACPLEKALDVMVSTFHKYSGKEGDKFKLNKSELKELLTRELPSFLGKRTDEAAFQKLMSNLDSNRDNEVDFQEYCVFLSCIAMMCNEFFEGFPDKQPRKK

outcome, inactive:
Cc1ccc(OCCOCCn2cnc3ccccc3c2=O)c([N+](=O)[O-])c1
CC(=O)Nc1ccc(Nc2nnc(-c3ccc(C)c(S(N)(=O)=O)c3)c3ccccc23)cc1
Cc1cc(Br)ccc1NC(=S)NC1CCCC1
Cc1ccc(CNc2cnccn2)s1
C[C@@H]1CCCCO[C@@H](CN(C)C(=O)C2CCCCC2)[C@@H](C)CN([C@H](C)CO)C(=O)c2cc(NC(=O)Nc3cccc4ccccc34)ccc2O1
O=C(O)c1ccccc1SCCS(=O)(=O)c1ccc(Cl)cc1Cl
COc1ccc(CN2CCC(C(=O)Nc3ccc(Oc4cccnc4)cc3)CC2)c(C)c1C
CCOC(=O)C1(C)CCCN1C(=O)c1ccc(C(F)(F)F)nc1C (stereo unspecified)
C[C@@H]1CN([C@H](C)CO)C(=O)c2cccc(NS(C)(=O)=O)c2O[C@@H]1CN(C)CC1CC1
CCOc1ccc(NC(=O)CSc2nccn(-c3ccc4c(c3)OCCO4)c2=O)cc1
CCOc1ccc(/C=N/NC(=O)c2ccccc2C)cc1CN1CC2CC(C1)c1cccc(=O)n1C2 (stereo unspecified)
Cc1cc2cc(CNC(=O)Nc3cccc(Cl)c3)ccc2n1C
CCc1noc(C)c1C(=O)Nc1nc(-c2ccc(OC)cc2OC)cs1
O=C(CC(F)(F)F)N1C[C@@H]2[C@H](c3ccccc31)[C@@H](CO)N2CC1CCOCC1
CCOC(=O)[C@@H]1[C@H]2COc3cc(OC)ccc3[C@@H]2N2C(=O)N(c3cccc(C)c3)C(=O)[C@]12C
Cc1ccc(S(=O)(=O)N(C)C[C@H]2OCCCC[C@@H](C)Oc3ccc(NS(=O)(=O)c4c(C)noc4C)cc3C(=O)N([C@@H](C)CO)C[C@H]2C)cc1
